A number with no mark means an inactive call. Inconclusive results are not listed. Calls of active or inactive are those of the source. Unless noted, the call rests on the fitted dose curve; in most records, active means well fitted curve in the direction sought with a large enough effect in the repeat runs; inconclusive means weak or mixed curves; inactive means no such curve, though single readings can be large; an effect the other way counts as inactive or inconclusive.

In test [1] the target is Estrogen receptor beta (Homo sapiens) (UniProt Q92731). As to the kind of experiment: qHTS assay to identify small molecule agonists of the estrogen receptor beta (ER-beta) signaling pathway (AID 1259377; active means well fitted activation curve with a large enough effect in the signal ratio in the repeat runs, not every such curve was filed as active; the % refers to the signal ratio). The gist of the method:
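Read-out: beta-lactamase FRET fluorescence. Cell line: ER-beta-UAS-bla HEK293T in 2% charcoal-stripped FBS. Exposure: 16 hr at 37C. Substrate step: 2 h at room temperature.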
On the technique in general: Quantitative high-throughput screening tests each substance at several concentrations.

Test [2] has the same target. The experiment in a line: qHTS assay to identify small molecule antagonists of the estrogen receptor beta (ER-beta) signaling pathway (AID 1259378; active means well fitted inhibition curve with a large enough effect in the signal ratio in the repeat runs, not every such curve was filed as active; the % refers to the signal ratio). Summed up:
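ER-beta-UAS-bla HEK293T (GripTite) cells in 2% charcoal-stripped FBS medium were preincubated 6 hr at 37C, dosed with compound, then stimulated with 1 nM E2 (final) for 16 hr; beta-lactamase reporter read by B/G FRET fluorescence after 2 hr substrate loading.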

Test [3] in a line: qHTS assay to identify small molecule agonists of the estrogen receptor beta (ER-beta) signaling pathway - cell viability counter screen (AID 1259380). Further: nearly all actives have a fitted effect of over 30% in size. The gist of the method: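 Same-well viability counter screen. Cells: ER-beta-UAS-bla HEK293T, plated 6 hr before compound, in 2% charcoal-stripped FBS. Compound exposure 16 hr, 37C; viability by CellTiter-Glo luminescence after 30 min at room temperature.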

Test [4] is described as follows: qHTS assay to identify small molecule antagonists of the estrogen receptor beta (ER-beta) signaling pathway - cell viability counter screen (AID 1259382). Further: series mostly up to about 92 µM; nearly all actives have a fitted effect of over 55% in size. Summed up:
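Following a 6 hr plating period, HEK293T cells carrying a UAS-driven beta-lactamase reporter under ER-beta control received compounds and 1nM E2 (final). After 16 hr at 37C and 2 hr substrate loading, CellTiter-Glo luminescence indicated viability.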

For test [5], the target named is Estrogen receptor (Homo sapiens) (UniProt P03372). As to the kind of experiment: qHTS assay to identify small molecule agonists of the estrogen receptor alpha (ER-alpha) signaling pathway in the presence of an antagonist (AID 1259383; calls by dose curve; further: top concentration of the series differs between compounds; nearly all actives have a fitted effect of over 15% in size). Summed up: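 Cells are hormone-deprived for 5 days (charcoal-stripped FBS, no phenol red), plated for 24hr, spiked with 10.0nM ICI-182,780, then dosed at 15 concentrations. After 22hr at 37C, ONE-Glo luminescence reports ERE-luciferase activity.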
Sequence of Estrogen receptor (Homo sapiens) (P03372 whole entry, looked up): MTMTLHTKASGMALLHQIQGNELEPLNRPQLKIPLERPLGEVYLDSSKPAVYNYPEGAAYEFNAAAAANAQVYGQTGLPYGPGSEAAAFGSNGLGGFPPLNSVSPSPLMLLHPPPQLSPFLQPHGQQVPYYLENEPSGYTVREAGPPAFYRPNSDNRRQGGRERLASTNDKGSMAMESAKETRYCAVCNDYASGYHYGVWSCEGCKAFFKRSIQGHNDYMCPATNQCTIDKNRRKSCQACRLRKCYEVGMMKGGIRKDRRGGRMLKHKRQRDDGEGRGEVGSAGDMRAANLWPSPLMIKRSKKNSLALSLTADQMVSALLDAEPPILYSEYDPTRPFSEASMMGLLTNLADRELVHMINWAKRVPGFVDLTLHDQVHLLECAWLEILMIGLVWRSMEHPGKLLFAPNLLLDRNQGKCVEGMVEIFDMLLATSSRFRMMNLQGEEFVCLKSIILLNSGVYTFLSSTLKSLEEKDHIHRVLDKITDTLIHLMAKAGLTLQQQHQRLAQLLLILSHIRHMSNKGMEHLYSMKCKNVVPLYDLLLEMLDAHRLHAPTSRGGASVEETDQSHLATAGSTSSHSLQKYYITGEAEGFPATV

Test [6] can be described thus: qHTS assay to identify small molecule agonists or antagonists of the thyroid stimulating hormone receptor (TSHR) signaling pathway - wild type cell line counter screen (AID 1259384; calls by dose curve). The gist of the method:
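Wild-type HEK293 cells were plated 18 h at 37 C/5% CO2, pin-dosed with compound plus Ro20-1724 medium, held 30 min at room temperature, then given cAMP-d2 and anti-cAMP-cryptate; fluorescence was read after 1 h. Fifteen concentrations, triplicate.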

The target in test [7] is Thyrotropin receptor (Homo sapiens) (UniProt P16473). As to the kind of experiment: qHTS assay to identify small molecule antagonists of the thyroid stimulating hormone receptor (TSHR) signaling pathway (AID 1259385; calls by dose curve; further: nearly all actives have a fitted effect of over 20% in size; further: potency means the concentration at half of the fitted maximal effect). Summed up:
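TSHR-HEK293 cells were plated and held 18 h at 37C/5% CO2, then given compound plus Ro20-1724 and stimulated with TSH at 1.5 ng/mL final. After 30 min at room temperature, cAMP was detected with cAMP-d2/anti-cAMP-cryptate (1 h) by fluorescence.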

Test [8] in a line: qHTS assay to identify small molecule agonists of the estrogen receptor alpha (ER-alpha) signaling pathway in the presence of an antagonist - cell viability counter screen (AID 1259386).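 Further: series mostly up to about 92 µM; cells exposed to compounds for 22 h at 37 °C before the viability read; nearly all actives have a fitted effect of over 30% in size.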 The gist of the method:
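Cells are starved of estrogens for 5 days in charcoal-stripped serum, seeded for 24hr and co-treated with ICI-182,780 (10.0nM final) and test compounds. After 22hr at 37C, viability is read as CellTiter-Fluor fluorescence.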

The target in test [9] is Progesterone receptor (Homo sapiens) (UniProt P06401). The experiment in a line: qHTS assay to identify small molecule agonists of the progesterone receptor (PR) signaling pathway (AID 1346784; calls by dose curve; further: nearly all actives have a fitted effect of over 30% in size). Summed up: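 Compounds were tested for PR agonism in HEK 293T cells bearing a beta-lactamase gene under UAS control. Treatment lasted 16 hr at 37C; signal came from fluorescence of a FRET substrate.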
Sequence of Progesterone receptor (Homo sapiens) (P06401 whole entry, looked up): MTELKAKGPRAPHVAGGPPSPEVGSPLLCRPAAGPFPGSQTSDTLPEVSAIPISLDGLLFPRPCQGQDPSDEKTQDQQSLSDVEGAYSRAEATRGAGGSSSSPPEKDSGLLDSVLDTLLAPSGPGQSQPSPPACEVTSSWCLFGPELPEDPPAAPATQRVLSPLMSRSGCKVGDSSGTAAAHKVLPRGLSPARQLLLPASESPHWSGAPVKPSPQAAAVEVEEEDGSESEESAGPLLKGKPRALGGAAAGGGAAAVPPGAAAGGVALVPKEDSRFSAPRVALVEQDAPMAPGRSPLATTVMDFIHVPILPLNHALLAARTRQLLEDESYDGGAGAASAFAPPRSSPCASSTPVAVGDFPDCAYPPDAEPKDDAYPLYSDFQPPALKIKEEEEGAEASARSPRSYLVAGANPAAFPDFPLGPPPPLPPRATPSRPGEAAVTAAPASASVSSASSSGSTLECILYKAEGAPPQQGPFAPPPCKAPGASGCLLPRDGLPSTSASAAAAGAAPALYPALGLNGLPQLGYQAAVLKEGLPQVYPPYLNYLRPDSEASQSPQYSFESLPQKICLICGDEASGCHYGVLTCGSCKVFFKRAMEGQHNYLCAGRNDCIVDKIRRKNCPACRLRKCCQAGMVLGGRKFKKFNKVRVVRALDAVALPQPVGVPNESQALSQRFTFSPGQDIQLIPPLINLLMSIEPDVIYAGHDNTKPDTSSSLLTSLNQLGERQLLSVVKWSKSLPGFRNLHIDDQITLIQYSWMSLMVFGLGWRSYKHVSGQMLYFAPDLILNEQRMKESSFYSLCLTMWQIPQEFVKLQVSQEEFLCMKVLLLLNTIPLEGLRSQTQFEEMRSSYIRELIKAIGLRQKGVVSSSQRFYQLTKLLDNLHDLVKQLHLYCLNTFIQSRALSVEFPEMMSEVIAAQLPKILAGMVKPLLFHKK

The nature of test [10]: qHTS assay to identify small molecule antagonists of the progesterone receptor (PR) signaling pathway - cell viability counter screen (AID 1346798). Further: series mostly up to about 92 µM; nearly all actives have a fitted effect of over 50% in size. The gist of the method:
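Following a 4 hr attachment, PR-UAS-bla HEK293T cells in charcoal-stripped FBS medium were exposed to compounds with R5020 for 16 hr; CellTiter-Glo was added and luminescence read after 30 min at room temperature.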

Test [11] is described as follows: qHTS assay to identify small molecule agonists of the progesterone receptor (PR) signaling pathway - cell viability counter screen (AID 1346799; calls by dose curve; further: nearly all actives have a fitted effect of over 45% in size). Summed up:
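Here, 3,000 PR-UAS-bla HEK293T cells per well were treated with compounds for 16 hr after a 6 hr preincubation at 37C and 5% CO2; cell viability is the CellTiter-Glo luminescence signal.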

The nature of test [12]: qHTS assay to identify small molecule antagonists of the TGF-beta/Smad signaling pathway - cell viability counter screen (AID 1346824). Further: nearly all actives have a fitted effect of over 50% in size. The gist of the method: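 SBE-bla HEK 293T cells were plated overnight at 37 C, then given compounds in DMSO plus TGF-beta1 (added as 0.25 ng/mL solution) for 5 hr. After the bla read, CellTiter-Glo was added to the same wells and luminescence read after 30 min at room temperature.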

A short description of test [13]: qHTS assay to identify small molecule agonists of the TGF-beta/Smad signaling pathway - cell viability counter screen (AID 1346829). Further: top concentration of the series differs between compounds; nearly all actives have a fitted effect of over 45% in size. Summed up: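 Luminescence from CellTiter-Glo, read after a 30 min room-temperature incubation, gives cell viability of SBE-bla HEK 293T cells treated 5 hr with compounds at 37 C.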
Test [14] is described as follows: qHTS assay to identify small molecule agonists of the TGF-beta/Smad signaling pathway (AID 1346859; active means well fitted activation curve with a large enough effect in the signal ratio in the repeat runs, not every such curve was filed as active; the % refers to the signal ratio; further: series mostly up to about 77 µM). The gist of the method:
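Each well held 4,000 SBE-bla HEK 293T cells incubated overnight before compound addition; 5 hr later the cleavable FRET substrate went on for 2 hr at room temperature, and fluorescence was read at two emissions.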

The target in test [15] is Thyrotropin-releasing hormone receptor (Homo sapiens) (UniProt P34981). As to the kind of experiment: qHTS assay to identify small molecule antagonists of the thyrotropin-releasing hormone receptor (TRHR) signaling pathway (AID 1346877; active means well fitted inhibition curve with a large enough effect in the repeat runs, not every such curve was filed as active; further: series mostly up to about 51 µM). Summed up:
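Cells (TRHR-HEK293) are plated and kept 18 h at 37 °C/5% CO2. A calcium-sensitive dye is added for 2 h, compound follows for 5 min at room temperature, and TRH is then given at 1 nM final.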

The target is the same in test [16]. The experiment in a line: qHTS assay to identify small molecule agonists of the thyrotropin-releasing hormone receptor (TRHR) signaling pathway (AID 1346891; calls by dose curve; further: series mostly up to about 58 µM). The gist of the method: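 Screening of agonists relied on calcium signalling in HEK293 cells expressing human TRHR: dye loading 2 h at 37 °C preceded compound addition and a 3-min fluorescence time course.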

Test [17] in a line: qHTS assay to identify small molecule agonists of the androgen receptor (AR) signaling pathway in the presence of an antagonist - cell viability counter screen (AID 1259379).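 Further: MDA-kb2 human breast cancer cells carrying an MMTV luciferase reporter; series mostly up to about 92 µM; nearly all actives have a fitted effect of over 25% in size.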 The gist of the method:
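Fluorescence from CellTiter-Fluor, added after 15 hr and read 1 hr later, gave cell viability. Cells were MDA-kb2 exposed to compounds (15 concentrations) in the presence of 3.0uM nilutamide at 37C, 0% CO2.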

In test [18] the target is Progesterone receptor (Homo sapiens) (UniProt P06401). As to the kind of experiment: qHTS assay to identify small molecule antagonists of the progesterone receptor (PR) signaling pathway (AID 1346795; active means well fitted inhibition curve with a large enough effect in the signal ratio in the repeat runs, not every such curve was filed as active; the % refers to the signal ratio). Summed up: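 In HEK293T cells bearing the PR-UAS-bla reporter, compound effects on promegestone-driven (1 nM) beta-lactamase expression are assessed after 16 hr using a fluorescent FRET substrate incubated 2 hr at room temperature.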

Sequence of Estrogen receptor beta (Homo sapiens) (Q92731 whole entry, looked up): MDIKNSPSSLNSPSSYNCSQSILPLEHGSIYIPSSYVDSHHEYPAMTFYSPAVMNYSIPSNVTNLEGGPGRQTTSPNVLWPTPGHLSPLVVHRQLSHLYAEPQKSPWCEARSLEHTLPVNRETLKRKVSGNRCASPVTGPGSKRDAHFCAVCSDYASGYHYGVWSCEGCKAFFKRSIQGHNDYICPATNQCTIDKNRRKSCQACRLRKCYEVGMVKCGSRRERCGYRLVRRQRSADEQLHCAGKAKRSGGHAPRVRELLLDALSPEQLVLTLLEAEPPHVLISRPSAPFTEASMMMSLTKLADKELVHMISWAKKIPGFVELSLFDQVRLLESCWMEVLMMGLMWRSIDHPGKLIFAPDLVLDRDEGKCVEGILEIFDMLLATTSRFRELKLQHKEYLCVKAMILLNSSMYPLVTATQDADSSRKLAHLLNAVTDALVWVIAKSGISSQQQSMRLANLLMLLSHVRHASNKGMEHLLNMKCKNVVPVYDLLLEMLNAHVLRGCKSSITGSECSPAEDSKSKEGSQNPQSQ
Sequence of Thyrotropin-releasing hormone receptor (Homo sapiens) (P34981 whole entry, looked up): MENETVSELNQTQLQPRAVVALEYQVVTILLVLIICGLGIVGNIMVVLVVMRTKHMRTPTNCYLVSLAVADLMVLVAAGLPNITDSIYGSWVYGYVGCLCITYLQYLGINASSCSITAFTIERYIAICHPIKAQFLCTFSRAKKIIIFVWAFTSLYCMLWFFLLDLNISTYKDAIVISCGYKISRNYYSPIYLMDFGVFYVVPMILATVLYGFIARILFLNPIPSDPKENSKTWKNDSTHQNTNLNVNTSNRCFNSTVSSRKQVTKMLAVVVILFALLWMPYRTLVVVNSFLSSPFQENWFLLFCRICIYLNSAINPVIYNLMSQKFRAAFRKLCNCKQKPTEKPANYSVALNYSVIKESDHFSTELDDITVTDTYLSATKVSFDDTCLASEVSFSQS
Sequence of Thyrotropin receptor (Homo sapiens) (P16473 whole entry, looked up): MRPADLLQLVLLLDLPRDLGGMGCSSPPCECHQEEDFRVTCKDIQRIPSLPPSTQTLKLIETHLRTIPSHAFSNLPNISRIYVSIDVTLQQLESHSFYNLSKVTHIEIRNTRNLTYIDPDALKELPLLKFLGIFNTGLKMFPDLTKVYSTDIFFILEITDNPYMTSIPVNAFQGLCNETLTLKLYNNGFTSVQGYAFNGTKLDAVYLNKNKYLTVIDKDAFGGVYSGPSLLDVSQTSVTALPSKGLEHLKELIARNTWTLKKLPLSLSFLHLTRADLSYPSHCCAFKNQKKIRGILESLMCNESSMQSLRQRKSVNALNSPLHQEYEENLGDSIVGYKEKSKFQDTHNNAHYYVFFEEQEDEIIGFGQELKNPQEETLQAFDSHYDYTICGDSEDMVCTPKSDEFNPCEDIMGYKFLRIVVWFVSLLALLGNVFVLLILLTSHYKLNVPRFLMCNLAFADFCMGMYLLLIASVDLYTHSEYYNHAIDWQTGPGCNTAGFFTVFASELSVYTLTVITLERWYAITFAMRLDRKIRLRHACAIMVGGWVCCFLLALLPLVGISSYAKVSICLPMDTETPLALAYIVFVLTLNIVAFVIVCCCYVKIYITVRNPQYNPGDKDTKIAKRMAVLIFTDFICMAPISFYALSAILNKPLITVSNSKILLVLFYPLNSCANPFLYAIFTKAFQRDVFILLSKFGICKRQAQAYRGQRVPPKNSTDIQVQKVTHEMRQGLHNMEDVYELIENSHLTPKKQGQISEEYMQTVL

Turning to `O=C(C(Cl)Cl)N1CCOC12CCCCC2`, the compound was classed as inactive in test [1], in test [4], in [6], in [12], in test [13] and in test [14]. In addition, the result in test [15] was inactive. Besides, the Potency entry in [2], in test [3], in test [5], in test [7], in [8] and in [9] was “inactive” in each case. The Potency entry in [10], in [11] and in test [16] was “inactive” in each case.
For the compound `C=Cc1ccccc1`, the compound was called inactive in test [1], in test [4], in test [13] and in test [14]. Besides, the Potency result in test [2], in test [17], in [5], in [8], in [9] and in test [10] was “inactive” throughout. The Potency entry in [11] is “inactive”.
`CN(C)CCOc1ccccc1Cc1ccccc1`: the outcome in [1], in test [6], in test [12], in test [13], in [14] and in test [15] was inactive. The Potency entry in test [2], in test [17], in test [8] and in test [16] was “inactive” in each case. Further, the Potency in test [7] was 29.8 µM (active).
As to `c1ccc(CN(CC2=NCCN2)c2ccccc2)cc1`, the compound was classed as inactive in [1], in test [4], in test [6], in test [12], in test [13] and in [14]. Besides, the Potency entry in test [2], in test [17], in test [3], in [5], in test [7] and in [8] was “inactive” in each case. In addition, the Potency entry in [9] and in [11] was “inactive” in each case.
For `CC(=O)N(CC(O)CN(C(C)=O)c1c(I)c(C(=O)NCC(O)CO)c(I)c(C(=O)NCC(O)CO)c1I)c1c(I)c(C(=O)NCC(O)CO)c(I)c(C(=O)NCC(O)CO)c1I` (stereo not drawn), the result in [1], in test [6], in test [12], in test [13], in [14] and in test [15] was inactive. In addition, the Potency entry in test [2], in test [17], in [3], in test [5], in [7] and in test [8] was “inactive” in each case. The Potency result in [10] and in test [11] was “inactive” throughout.
As to `CC(C)O`, the result in [1], in test [4], in [6], in test [12], in [13] and in test [14] was inactive. The result in test [15] was inactive. The Potency entry in test [2], in [17], in test [5], in test [7], in [8] and in test [9] was “inactive” each time. For the same compound, the Potency entry in test [11] and in test [16] was “inactive” each time.
With `FC(F)(F)C(Cl)(Cl)Cl`, the call in [1], in test [4], in [6], in test [12], in test [13] and in test [14] was inactive. Further, the result in [15] was inactive. In addition, the Potency result in test [2], in test [17], in test [3], in test [5], in test [7] and in test [8] was “inactive” throughout. Also, the Potency result in [18], in test [11] and in test [16] was “inactive” each time.
As for `O=S(=O)(O)C(F)(F)F`, the call in [1], in test [6], in test [12], in test [13], in [14] and in [15] was inactive. The Potency result in [2], in test [17], in test [3], in [7], in [8] and in [9] was “inactive” throughout. Besides, the Potency result in [11] and in test [16] was “inactive” in each case.
For the compound `CCCCNc1ccc(C(=O)OCCN(CC)CC)cc1`, the compound was classed as inactive in test [1], in test [4], in test [6], in test [12], in test [13] and in test [14]. Moreover, the outcome in test [15] was inactive. Further, the Potency entry in test [2], in test [17], in [5], in test [7], in test [8] and in test [9] was “inactive” throughout. Besides, the Potency result in test [18], in test [10], in test [11] and in test [16] was “inactive” each time.

The record behind these values is PubChem BioAssay (Tox21).
